10 compounds from PubChem BioAssay (EPA / NIEHS) can be followed below.

Molecules are shown by their SMILES. Inconclusive results are not listed. Active and inactive are the calls of the source. The calls were made as follows: active = hit-call score of the fitted dose curve at least 0.9, where 1 is the maximum; inconclusive = response in the unintended direction; inactive = score below 0.9.

In assay [1] the target is human Adrenergic, Alpha 2c Receptor (Adra2C), ADRA2C (gene 152) (UniProt P18825). The assay can be described thus: NVS_GPCR_hAdra2C: NovaScreen (NVS) G Protein-Coupled Receptor Assay for human Adrenergic, Alpha 2c Receptor (Adra2C) (AID 2283259). The method, boiled down: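 Screened first in duplicate at 25 uM, with actives then run as concentration series. Membranes from Sf9 cells were exposed for 1 h, and displacement of radioligand was counted after filtration, using DMSO as baseline.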
Chain of human Adrenergic, Alpha 2c Receptor (Adra2C), ADRA2C (gene 152) (P18825 whole entry, looked up): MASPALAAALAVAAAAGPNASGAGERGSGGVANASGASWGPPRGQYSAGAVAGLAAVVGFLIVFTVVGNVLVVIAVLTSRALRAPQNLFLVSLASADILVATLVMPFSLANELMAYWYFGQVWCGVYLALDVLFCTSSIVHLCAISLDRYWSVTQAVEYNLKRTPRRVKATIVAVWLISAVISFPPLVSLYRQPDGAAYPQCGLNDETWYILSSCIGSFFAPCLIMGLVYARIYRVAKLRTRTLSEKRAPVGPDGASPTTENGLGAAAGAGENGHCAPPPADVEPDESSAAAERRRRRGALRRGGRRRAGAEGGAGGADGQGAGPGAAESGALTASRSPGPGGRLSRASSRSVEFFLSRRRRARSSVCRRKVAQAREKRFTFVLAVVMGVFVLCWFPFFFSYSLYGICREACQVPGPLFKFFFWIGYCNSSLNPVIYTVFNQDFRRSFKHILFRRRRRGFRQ

Assay [2] concerns the target human Dopamine Receptor D4.4 (DRD4.4), DRD4 (gene 1815) (UniProt P21917). In words: NVS_GPCR_hDRD4.4: NovaScreen (NVS) G Protein-Coupled Receptor Assay for human Dopamine Receptor D4.4 (DRD4.4) (AID 2283264). The method, boiled down: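 Filter-binding assay with a tritiated or iodinated ligand, cell-free receptor prepared from CHO, 1 hour. Loss of bound radioactivity versus DMSO; single 25 uM duplicate screen, then concentration-response for actives.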

The target of assay [3] is human Histamine 1 Receptor (H1), HRH1 (gene 3269) (UniProt P35367). In words: NVS_GPCR_hH1: NovaScreen (NVS) G Protein-Coupled Receptor Assay for human Histamine 1 Receptor (H1) (AID 2283268). The method, boiled down:
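Filter-based scintillation detection of radioligand binding to human H1, 1 h incubation; chemicals screened in duplicate at 25 uM, then concentration-response; signal loss relative to DMSO taken as activity.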

Assay [4] addresses D(1A) dopamine receptor (Homo sapiens) (UniProt P21728). The assay can be described thus: NVS_GPCR_hDRD1: NovaScreen (NVS) G Protein-Coupled Receptor Assay for human Dopamine Receptor D1 (DRD1) (AID 2283269). The method, boiled down:
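Cell-free radioligand binding to human DRD1 from HEK293 membranes, read 1 h after dosing by filter-based scintillation counting. Loss of signal versus DMSO baseline marks displacement. Primary screen at 25 uM single concentration in duplicate; actives followed up in concentration series.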

Assay [5] concerns the target human Opioid Receptor Delta 1 (Opiate D1), OPRD1 (gene 4985) (UniProt P41143). In words: NVS_GPCR_hOpiate_D1: NovaScreen (NVS) G Protein-Coupled Receptor Assay for human Opioid Receptor Delta 1 (Opiate D1) (AID 2283280). The method, boiled down: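 Membrane preparations from CHO cells bearing the human receptor were incubated 1 h with test chemical, and bound radioligand was counted after filtration. Actives from 25 uM duplicate screening were retested in concentration-response.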

Assay [6] addresses human Purinergic Receptor P2Y, P2RY1 (gene 5028) (UniProt P47900). In words: NVS_GPCR_hPY2: NovaScreen (NVS) G Protein-Coupled Receptor Assay for human Purinergic Receptor P2Y (AID 2283281). The method, boiled down: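 Filtration scintillation readout of radioligand displacement on U937 extract, measured 1 h post-dosing. Single 25 uM duplicate screen, then singleton concentration series to 50 uM for chemicals passing threshold; DMSO as baseline.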

The target of assay [7] is human Endothelin Receptor Type A (ETA), EDNRA (gene 1909) (UniProt P25101). The assay can be described thus: NVS_GPCR_hETA: NovaScreen (NVS) G Protein-Coupled Receptor Assay for human Endothelin Receptor Type A (ETA) (AID 2283265). The method, boiled down:
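Binding of radioligand to membrane protein extracted from SH-SY5Y cells was read by filtration and scintillation after 3 h. Compounds were screened at 25 uM in duplicate, with hits followed up in singleton concentration series to 50 uM.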

Assay [8] deals with human Muscarinic, M4 Receptor, CHRM4 (gene 1132) (UniProt P08173). In words: NVS_GPCR_hM4: NovaScreen (NVS) G Protein-Coupled Receptor Assay for human Muscarinic, M4 Receptor (AID 2283274). The method, boiled down: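 Filter-based scintillation counting of radioligand bound to CHO-expressed human M4 preparations after 1 h; loss of signal fitted versus DMSO. Initial duplicate testing at 25 uM, concentration-response follow-up for actives.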
Chain of human Muscarinic, M4 Receptor, CHRM4 (gene 1132) (P08173 whole entry, looked up): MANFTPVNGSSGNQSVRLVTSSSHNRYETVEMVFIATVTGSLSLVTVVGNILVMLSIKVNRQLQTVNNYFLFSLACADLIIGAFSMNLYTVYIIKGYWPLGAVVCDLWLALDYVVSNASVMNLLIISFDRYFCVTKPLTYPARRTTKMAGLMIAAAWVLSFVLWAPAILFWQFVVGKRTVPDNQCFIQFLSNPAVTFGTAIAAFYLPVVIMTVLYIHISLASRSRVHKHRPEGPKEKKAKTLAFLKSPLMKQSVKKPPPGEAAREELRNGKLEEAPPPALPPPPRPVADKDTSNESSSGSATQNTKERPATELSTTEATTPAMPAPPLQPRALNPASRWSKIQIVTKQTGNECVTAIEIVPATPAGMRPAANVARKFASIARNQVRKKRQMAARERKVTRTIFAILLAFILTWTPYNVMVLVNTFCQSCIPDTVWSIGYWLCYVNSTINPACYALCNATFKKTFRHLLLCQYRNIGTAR

In assay [9] the target is Muscarinic acetylcholine receptor M5 (Homo sapiens) (UniProt P08912). In words: NVS_GPCR_hM5: NovaScreen (NVS) G Protein-Coupled Receptor Assay for human Muscarinic, M5 Receptor (AID 2283275). The method, boiled down: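 Chemicals passing a primary duplicate screen at 25 uM were run as singleton concentration series, maximum 50 uM. Displacement of a specific radioligand from CHO-extracted receptor was read by filter scintillation after 1 h, relative to DMSO.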
Chain of Muscarinic acetylcholine receptor M5 (Homo sapiens) (P08912 whole entry, looked up): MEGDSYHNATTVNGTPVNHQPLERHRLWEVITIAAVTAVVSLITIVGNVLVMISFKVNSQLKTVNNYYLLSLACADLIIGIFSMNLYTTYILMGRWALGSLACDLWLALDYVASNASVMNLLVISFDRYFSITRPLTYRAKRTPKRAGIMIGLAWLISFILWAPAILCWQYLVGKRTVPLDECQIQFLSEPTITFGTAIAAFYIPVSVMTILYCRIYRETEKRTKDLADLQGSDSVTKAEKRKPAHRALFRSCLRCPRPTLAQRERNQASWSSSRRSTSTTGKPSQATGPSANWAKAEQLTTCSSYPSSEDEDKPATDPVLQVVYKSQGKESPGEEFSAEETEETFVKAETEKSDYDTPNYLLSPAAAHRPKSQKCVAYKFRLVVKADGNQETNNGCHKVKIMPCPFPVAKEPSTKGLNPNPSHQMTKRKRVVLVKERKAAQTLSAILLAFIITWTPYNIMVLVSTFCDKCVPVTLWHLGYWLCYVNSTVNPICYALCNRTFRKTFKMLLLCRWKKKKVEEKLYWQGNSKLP

Assay [10] has as its target human Neurokinin, NK2 Receptor, TACR2 (gene 6865) (UniProt P21452). The assay can be described thus: NVS_GPCR_hNK2: NovaScreen (NVS) G Protein-Coupled Receptor Assay for human Neurokinin, NK2 Receptor (AID 2283278).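 Also: actives reduce bound radioligand signal relative to DMSO baseline.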 The method, boiled down: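 CHO-derived membrane protein, radioligand displacement, filter scintillation read at 4 h post-dose. Single-point 25 uM in duplicate, then concentration series for actives; DMSO as negative control.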

Assay [11] addresses human Neurotensin Receptor (NTS), NTSR1 (gene 4923) (UniProt P30989). In words: NVS_GPCR_hNTS: NovaScreen (NVS) G Protein-Coupled Receptor Assay for human Neurotensin Receptor (NTS) (AID 2283279). The method, boiled down:
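Compounds competed with a radiolabelled ligand for binding to CHO-derived human neurotensin receptor; bound signal counted after filtration, 1 h. Screened first at a single concentration of 25 uM in duplicate, then concentration series to 50 uM maximum for actives.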

Assay [12] has as its target Muscarinic acetylcholine receptor M1 (Homo sapiens) (UniProt P11229). The assay can be described thus: NVS_GPCR_hM1: NovaScreen (NVS) G Protein-Coupled Receptor Assay for human Muscarinic, M1 Receptor (AID 2283270). The method, boiled down: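 Actives from a duplicate 25 uM single-point screen were retested in concentration series. Binding measured as displacement of a radioligand from CHO-derived receptor preparation, 1 h incubation, filtration and scintillation counting, analysed as signal loss against DMSO.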

In assay [13] the target is Muscarinic acetylcholine receptor M2 (Homo sapiens) (UniProt P08172). In words: NVS_GPCR_hM2: NovaScreen (NVS) G Protein-Coupled Receptor Assay for human Muscarinic, M2 Receptor (AID 2283273). The method, boiled down: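 CHO-expressed human M2 receptor preparation, competitive displacement of a radioligand read by filter-based scintillation counting after 1 h. Single 25 uM duplicate screen, then concentration-response follow-up of actives; DMSO baseline.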

Assay [14] concerns the target human Adenosine A2a Receptor (AdoRA2a), ADORA2A (gene 135) (UniProt P29274). In words: NVS_GPCR_hAdoRA2a: NovaScreen (NVS) G Protein-Coupled Receptor Assay for human Adenosine A2a Receptor (AdoRA2a) (AID 2283256). The method, boiled down: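 HEK293-derived receptor preparation, radioligand displacement, 1.5 h, filtration + scintillation read. Loss of bound signal scored vs DMSO. Single-point 25 uM in duplicate first, then concentration-response for actives.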

In assay [15] the target is human Adrenergic, Beta 3 Receptor (Adrb3), ADRB3 (gene 155) (UniProt P13945). The assay can be described thus: NVS_GPCR_hAdrb3: NovaScreen (NVS) G Protein-Coupled Receptor Assay for human Adrenergic, Beta 3 Receptor (Adrb3) (AID 2283262). The method, boiled down: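 A cell-free filter binding assay read by scintillation counting, with displacement of a specific radioligand measured after 1 hour. The receptor source was SK-N-MC extracts (cells pretreated with isoproterenol and 8-bromo-cAMP). Compounds were first tested at 25 uM in duplicate and then in concentration series.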

Assay [16] concerns the target human Dopamine Receptor D2 (DRD2), DRD2 (gene 1813) (UniProt P14416). In words: NVS_GPCR_hDRD2s: NovaScreen (NVS) G Protein-Coupled Receptor Assay for human Dopamine Receptor D2 (DRD2) (AID 2283266). The method, boiled down:
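Test compound (25 uM, duplicate in the primary screen; concentration series at follow-up) competed with radioligand for human DRD2 in CHO-derived membrane protein. Filter-based scintillation counting was done 1.5 hours after dosing, with loss of signal analysed against DMSO.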

Chain of D(1A) dopamine receptor (Homo sapiens) (P21728 whole entry, looked up): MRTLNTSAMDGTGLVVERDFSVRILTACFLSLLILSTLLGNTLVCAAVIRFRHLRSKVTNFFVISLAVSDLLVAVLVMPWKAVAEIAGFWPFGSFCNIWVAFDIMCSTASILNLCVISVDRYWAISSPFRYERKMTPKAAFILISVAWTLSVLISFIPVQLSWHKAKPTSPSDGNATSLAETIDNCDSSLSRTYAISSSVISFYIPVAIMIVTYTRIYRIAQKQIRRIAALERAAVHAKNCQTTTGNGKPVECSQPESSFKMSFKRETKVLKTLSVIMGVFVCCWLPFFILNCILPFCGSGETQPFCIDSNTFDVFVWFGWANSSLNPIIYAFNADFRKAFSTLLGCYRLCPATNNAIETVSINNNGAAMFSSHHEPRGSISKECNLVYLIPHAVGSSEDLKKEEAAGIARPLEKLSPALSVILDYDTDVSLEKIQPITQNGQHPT
Chain of human Neurokinin, NK2 Receptor, TACR2 (gene 6865) (P21452 whole entry, looked up): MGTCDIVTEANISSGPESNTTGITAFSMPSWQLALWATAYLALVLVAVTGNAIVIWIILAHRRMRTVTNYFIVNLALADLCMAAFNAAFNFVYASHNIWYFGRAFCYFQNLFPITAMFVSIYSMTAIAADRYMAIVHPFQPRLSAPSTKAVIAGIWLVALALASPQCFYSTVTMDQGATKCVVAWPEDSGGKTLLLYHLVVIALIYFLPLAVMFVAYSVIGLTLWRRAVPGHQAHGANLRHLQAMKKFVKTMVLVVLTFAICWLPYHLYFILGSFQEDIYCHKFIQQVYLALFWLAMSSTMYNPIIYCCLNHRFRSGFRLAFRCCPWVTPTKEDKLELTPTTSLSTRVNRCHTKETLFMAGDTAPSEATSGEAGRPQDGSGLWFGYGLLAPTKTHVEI
Chain of human Opioid Receptor Delta 1 (Opiate D1), OPRD1 (gene 4985) (P41143 whole entry, looked up): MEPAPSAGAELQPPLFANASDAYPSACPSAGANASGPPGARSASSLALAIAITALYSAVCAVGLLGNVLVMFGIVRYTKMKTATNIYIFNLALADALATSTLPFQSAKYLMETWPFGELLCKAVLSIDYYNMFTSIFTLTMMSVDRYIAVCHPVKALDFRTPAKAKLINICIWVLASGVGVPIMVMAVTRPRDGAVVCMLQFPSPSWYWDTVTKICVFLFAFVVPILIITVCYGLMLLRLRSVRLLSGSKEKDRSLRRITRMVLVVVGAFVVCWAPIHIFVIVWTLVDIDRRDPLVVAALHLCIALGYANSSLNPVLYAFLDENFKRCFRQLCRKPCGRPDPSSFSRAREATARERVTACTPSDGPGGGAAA
Chain of human Dopamine Receptor D4.4 (DRD4.4), DRD4 (gene 1815) (P21917 whole entry, looked up): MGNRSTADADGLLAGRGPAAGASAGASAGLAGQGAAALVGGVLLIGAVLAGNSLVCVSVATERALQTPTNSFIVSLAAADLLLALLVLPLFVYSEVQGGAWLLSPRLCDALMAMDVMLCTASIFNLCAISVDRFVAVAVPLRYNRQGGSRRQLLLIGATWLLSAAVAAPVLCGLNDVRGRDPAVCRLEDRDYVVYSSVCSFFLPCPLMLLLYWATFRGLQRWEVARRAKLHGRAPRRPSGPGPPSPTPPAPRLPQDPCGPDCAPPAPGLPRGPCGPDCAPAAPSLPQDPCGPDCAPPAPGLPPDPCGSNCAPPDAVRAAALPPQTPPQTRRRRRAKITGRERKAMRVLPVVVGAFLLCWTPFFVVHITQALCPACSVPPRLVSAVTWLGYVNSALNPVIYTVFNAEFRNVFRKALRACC
Chain of human Adenosine A2a Receptor (AdoRA2a), ADORA2A (gene 135) (P29274 whole entry, looked up): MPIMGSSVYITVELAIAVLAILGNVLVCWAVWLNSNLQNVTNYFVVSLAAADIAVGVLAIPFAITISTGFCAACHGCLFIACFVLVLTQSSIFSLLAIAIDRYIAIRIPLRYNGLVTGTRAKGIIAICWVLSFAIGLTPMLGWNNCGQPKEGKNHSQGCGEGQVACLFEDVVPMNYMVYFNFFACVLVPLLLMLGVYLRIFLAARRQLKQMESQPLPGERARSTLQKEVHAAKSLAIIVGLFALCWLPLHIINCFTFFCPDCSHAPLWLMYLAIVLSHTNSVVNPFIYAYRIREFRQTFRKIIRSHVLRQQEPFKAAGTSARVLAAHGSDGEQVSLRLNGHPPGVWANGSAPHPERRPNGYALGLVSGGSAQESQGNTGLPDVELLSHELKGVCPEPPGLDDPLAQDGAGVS
Chain of human Endothelin Receptor Type A (ETA), EDNRA (gene 1909) (P25101 whole entry, looked up): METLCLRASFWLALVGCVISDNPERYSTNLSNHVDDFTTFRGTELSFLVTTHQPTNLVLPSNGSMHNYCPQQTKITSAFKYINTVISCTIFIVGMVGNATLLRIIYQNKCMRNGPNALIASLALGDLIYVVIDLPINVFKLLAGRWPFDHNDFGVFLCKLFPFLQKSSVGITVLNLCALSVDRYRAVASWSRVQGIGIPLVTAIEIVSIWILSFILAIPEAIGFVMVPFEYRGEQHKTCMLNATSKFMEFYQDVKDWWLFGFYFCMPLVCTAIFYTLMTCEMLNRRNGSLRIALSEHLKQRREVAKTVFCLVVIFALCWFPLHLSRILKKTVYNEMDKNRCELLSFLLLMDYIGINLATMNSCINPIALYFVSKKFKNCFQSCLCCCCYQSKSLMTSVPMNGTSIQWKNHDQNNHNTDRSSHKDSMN
Chain of human Dopamine Receptor D2 (DRD2), DRD2 (gene 1813) (P14416 whole entry, looked up): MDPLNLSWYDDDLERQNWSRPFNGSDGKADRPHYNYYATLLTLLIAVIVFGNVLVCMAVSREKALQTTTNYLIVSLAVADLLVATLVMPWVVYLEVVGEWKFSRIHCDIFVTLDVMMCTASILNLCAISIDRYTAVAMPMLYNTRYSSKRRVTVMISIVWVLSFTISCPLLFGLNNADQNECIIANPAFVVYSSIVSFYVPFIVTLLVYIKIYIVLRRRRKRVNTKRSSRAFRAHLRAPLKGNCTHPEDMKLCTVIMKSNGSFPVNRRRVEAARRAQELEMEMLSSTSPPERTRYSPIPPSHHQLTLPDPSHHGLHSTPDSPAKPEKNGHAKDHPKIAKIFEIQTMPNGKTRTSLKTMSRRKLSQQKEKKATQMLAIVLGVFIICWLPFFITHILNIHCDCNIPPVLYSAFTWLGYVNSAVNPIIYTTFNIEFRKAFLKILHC
Chain of human Histamine 1 Receptor (H1), HRH1 (gene 3269) (P35367 whole entry, looked up): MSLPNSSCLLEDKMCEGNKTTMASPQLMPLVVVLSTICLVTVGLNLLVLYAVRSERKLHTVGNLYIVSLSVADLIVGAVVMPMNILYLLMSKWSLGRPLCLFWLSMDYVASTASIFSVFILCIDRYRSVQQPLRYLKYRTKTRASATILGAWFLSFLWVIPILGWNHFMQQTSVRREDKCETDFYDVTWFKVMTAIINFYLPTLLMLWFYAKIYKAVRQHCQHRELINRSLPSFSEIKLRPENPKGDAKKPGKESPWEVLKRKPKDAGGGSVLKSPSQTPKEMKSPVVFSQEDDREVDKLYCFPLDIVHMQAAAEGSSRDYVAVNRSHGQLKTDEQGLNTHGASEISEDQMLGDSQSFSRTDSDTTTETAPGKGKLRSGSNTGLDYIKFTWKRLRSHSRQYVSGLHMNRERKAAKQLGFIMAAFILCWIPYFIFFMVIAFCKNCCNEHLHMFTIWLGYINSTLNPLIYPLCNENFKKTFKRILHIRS

Usually AC50 stands for the concentration giving half of the maximal activity seen. For the compound `CCCCCCCCCCCCOS(=O)(=O)O`, the AC50 was 16.4 µM (active) in [1], 25 µM (active) in assay [2], 37.6 µM (active) in assay [4] and 18.6 µM (active) in assay [5]. For the same compound, the result in assay [3] and in assay [6] was inactive.

Consider `CCCCc1oc2ccccc2c1C(=O)c1cc(I)c(OCCN(CC)CC)c(I)c1`, for which the AC50 in assay [2] was 18.9 µM (active); in assay [7], 0.59 µM (active); in [8] it was 4.41 µM (active); in [9], 4.86 µM (active); in assay [10], 11.4 µM (active); in assay [11] it was 7.41 µM (active).

For the compound `NC(=NCCCCCCN=C(N)/N=C(\N)Nc1ccc(Cl)cc1)/N=C(\N)Nc1ccc(Cl)cc1`, the AC50 in [4] is 0.618 µM (active); in assay [12], 3.15 µM (active); in assay [10], 2.18 µM (active).

For `CC[N+](CC)(CC)Cc1ccccc1`, the concentration at half-maximal activity (AC50) in assay [13] is 21.5 µM (active).

Consider `COc1cc(OC)nc(NC(=O)NS(=O)(=O)Nc2ccccc2C(=O)N(C)C)n1`, for which, in [4], the compound was classed as inactive.

`CC=O`: the compound was called inactive in assay [4].

Consider `CN(Cc1cnc2nc(N)nc(N)c2n1)c1ccc(C(=O)N[C@@H](CCC(=O)O)C(=O)O)cc1`, for which the AC50 in [14] is 9.68 µM (active); in assay [16], 22 µM (active); in [4], 25 µM (active); in assay [10], 2.6 µM (active); in [5], 25 µM (active). The compound was called inactive in [1], in assay [15], in assay [8] and in [9].

For `CCc1cccc(CC)c1NC(=O)C(=O)O`, the call in assay [4] was inactive.

For the compound `Clc1ccc(Nc2nnc(Cc3ccncc3)c3ccccc23)cc1`, the AC50 in [4] was 16 µM (active); in assay [10] it was 3.61 µM (active).

Turning to `CCOC(=O)CN[C@@H](C(=O)N1CC[C@H]1C(=O)NCc1ccc(/C(N)=N/O)cc1)C1CCCCC1`, the call in assay [4] was inactive.
